The values that follow come from PubChem BioAssay (NCATS).

Assay [1] in a line: qHTS assay for small molecule agonists of the antioxidant response element (ARE) signaling pathway measured by Nrf2-dependant transcriptional activity - cell viability counter screen (AID 720653; active = well fitted curve in the direction sought with a large enough effect in the repeat runs; an effect the other way counts as inactive or inconclusive; note: % is set by controls: 0 for no effect and ±100 for the full control effect). Particulars: ARE-bla HepG2 viability, CellTiter-Glo ATP luminescence, 16 h; active compounds read low. In outline:
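ARE-bla HepG2 cells (2,000/well) rested 5 hrs at 37C/5% CO2, then exposed to compounds in DMSO for 16 hrs. Viability was read in the same wells as intracellular ATP by luminescence, 30 min at room temperature after reagent addition.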

In the next assay the test system is 3D7. The experiment in a line: qHTS profiling for inhibitors of Plasmodium falciparum proliferation (AID 504749). Note: nearly all actives have a fitted effect of over 60% in size. Note: potency is the fitted concentration of half-maximal effect. The conditions noted are these: P. falciparum in erythrocytes, SYBR Green DNA, 72 h; series mostly up to 28.7 µM. In outline:
(§1)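 Parasite proliferation within erythrocytes, 72 h exposure. Endpoint: SYBR Green I fluorescence after overnight lysis at room temperature. Controls: 0.29 uM artemisinin, DMSO.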

The subject of the next assay is AS120. The assay is described as above. The conditions noted are these: P. falciparum in erythrocytes, SYBR Green DNA, 72 h; series mostly up to 28.7 µM. In outline: as §1
The subject of the next assay is ATS95. Described as above. Particulars: P. falciparum in erythrocytes, SYBR Green DNA, 72 h; series mostly up to 28.7 µM. In outline:
as §1

The next assay relates to CP185. The assay is described as above. The conditions noted are these: P. falciparum in erythrocytes, SYBR Green DNA, 72 h; series mostly up to 28.7 µM. In outline: as §1
The subject of the next assay is CP192. The assay is described as above. The conditions noted are these: P. falciparum in erythrocytes, SYBR Green DNA, 72 h; series mostly up to 28.7 µM. In outline:
as §1

The next assay deals with CP211. The assay is described as above. Particulars: P. falciparum in erythrocytes, SYBR Green DNA, 72 h; series mostly up to 28.7 µM. The gist of the method:
as §1

For another assay, the system named is CP217. The description is as above. Particulars: P. falciparum in erythrocytes, SYBR Green DNA, 72 h; series mostly up to 28.7 µM. In outline: as §1
Another assay concerns CP238. Described as above. Particulars: P. falciparum in erythrocytes, SYBR Green DNA, 72 h; series mostly up to 28.7 µM. In outline: as §1
A further assay relates to CP247. The description is as above. Particulars: P. falciparum in erythrocytes, SYBR Green DNA, 72 h; series mostly up to 28.7 µM. In outline:
as §1

Another assay relates to CP250. Described as above. Particulars: P. falciparum in erythrocytes, SYBR Green DNA, 72 h; series mostly up to 12.8 µM. In outline:
as §1

In the next assay the test system is CP252. The assay is described as above. Particulars: P. falciparum in erythrocytes, SYBR Green DNA, 72 h; series mostly up to 12.8 µM. The gist of the method:
as §1

The test system of another assay is CP256. The assay is described as above. The conditions noted are these: P. falciparum in erythrocytes, SYBR Green DNA, 72 h; series mostly up to 28.7 µM. In outline:
as §1

Another assay has as its system CP262. The assay is described as above. Particulars: P. falciparum in erythrocytes, SYBR Green DNA, 72 h; series mostly up to 28.7 µM. In outline:
as §1

The next assay deals with CP286. The description is as above. Particulars: P. falciparum in erythrocytes, SYBR Green DNA, 72 h; series mostly up to 28.7 µM. The gist of the method:
as §1

Another assay deals with ECU. The assay is described as above. The conditions noted are these: P. falciparum in erythrocytes, SYBR Green DNA, 72 h; series mostly up to 28.7 µM. The gist of the method: as §1
Another assay deals with HB3. The assay is described as above. The conditions noted are these: P. falciparum in erythrocytes, SYBR Green DNA, 72 h; series mostly up to 28.7 µM. In outline: as §1
The test system of a further assay is N140. The description is as above. The conditions noted are these: P. falciparum in erythrocytes, SYBR Green DNA, 72 h; series mostly up to 28.7 µM. The gist of the method: as §1
Another assay relates to P94_40. The assay is described as above. The conditions noted are these: P. falciparum in erythrocytes, SYBR Green DNA, 72 h; series mostly up to 28.7 µM. In outline: as §1
For another assay, the system named is TAB109. Described as above. Particulars: P. falciparum in erythrocytes, SYBR Green DNA, 72 h; series mostly up to 12.8 µM. In outline:
as §1

Results filed as inconclusive are left out. Unmarked numbers belong to inactive results. The source made the active and inactive calls. Unless noted, calls come from the whole dose curve; as a rule, active = well fitted curve in the direction sought with a large enough effect; inconclusive = small, poorly fitted or top-dose-only effect, or another doubt; inactive = no such curve, though single readings can be large; an effect the other way counts as inactive or inconclusive.

For `CNC(=O)N(C)c1nnc(C(C)(C)C)s1`, in assay [1], the max response is 4.89%.

As to `CC(=O)OCC(=O)[C@@H]1CC[C@H]2[C@H]3CC[C@H]4C[C@@H](O)CC[C@]4(C)[C@@H]3C(=O)C[C@@]12C`, the Potency entry in the assay with 3D7, in the assay on AS120, in the assay with ATS95, with CP185, in the assay on CP192 and in the assay with CP211 was “inactive” throughout. In addition, the Potency entry in the assay on CP217, with CP238, with CP247, with CP250, in the assay with CP252 and with CP256 was “inactive” each time. For the same compound, the Potency entry in the assay on CP262, with CP286, with ECU, in the assay with HB3, in the assay with N140 and with P94_40 was “inactive” throughout. The Potency result in the assay with TAB109 is “inactive”.

On to `C[N+]1([O-])[C@@H]2CC[C@H]1CC(OC(=O)[C@@H](CO)c1ccccc1)C2` (stereo partly specified), for which the Potency result in the assay on 3D7, in the assay with AS120, in the assay with ATS95, with CP185, with CP192 and in the assay on CP211 was “inactive” throughout. Further, the Potency entry with CP217, in the assay with CP238, in the assay on CP247, with CP250, in the assay on CP252 and with CP256 was “inactive” in each case. Also, the Potency entry in the assay with CP262, with CP286, in the assay with ECU, in the assay with HB3, with N140 and with P94_40 was “inactive” in each case. Further, in the assay with TAB109, the Potency result was “inactive”.

For `C[C@@H]1O[C@H](O[C@@H]2C=C3CC[C@H]4[C@@H](CC[C@]5(C)[C@@H](c6ccc(=O)oc6)CC[C@]45O)[C@@]3(C)CC2)[C@@H](O)[C@H](O)[C@@H]1O`, the Potency result in the assay with 3D7, in the assay with AS120, in the assay with ATS95, in the assay with CP185, in the assay on CP192 and in the assay on CP211 was “inactive” each time. For the same compound, the Potency entry in the assay on CP217, in the assay with CP238, with CP247, in the assay with CP250, in the assay on CP252 and with CP256 was “inactive” throughout. Also, the Potency entry in the assay with CP286, in the assay on ECU, in the assay on HB3, in the assay with N140, with P94_40 and in the assay with TAB109 was “inactive” throughout.

`CC(C)N(CC[C@@](C(N)=O)(c1ccccc1)c1ccccn1)C(C)C`: the Potency result in the assay with 3D7, in the assay with AS120, in the assay with ATS95, in the assay on CP185, in the assay with CP192 and with CP211 was “inactive” each time. For the same compound, the Potency result in the assay on CP217, in the assay on CP238, with CP247, in the assay on CP250, in the assay with CP252 and in the assay with CP256 was “inactive” each time. For the same compound, the Potency entry in the assay on CP262, with CP286, in the assay on ECU, in the assay with HB3, in the assay on N140 and with P94_40 was “inactive” in each case. Also, the Potency entry with TAB109 was “inactive”.

Consider `CN(C)[C@@H]1C(=O)C(C(N)=O)=C(O)[C@]2(O)C(=O)C3=C(O)c4c(O)ccc(Cl)c4[C@](C)(O)[C@H]3C[C@@H]12`, for which the Potency entry in the assay with 3D7, in the assay with AS120, in the assay with ATS95, in the assay on CP185, in the assay on CP192 and in the assay with CP211 was “inactive” each time. The Potency entry in the assay with CP217, with CP238, with CP247, with CP250, with CP252 and in the assay with CP256 was “inactive” in each case. Further, the Potency result in the assay with CP262, with CP286, in the assay on ECU, in the assay with HB3, in the assay on N140 and with P94_40 was “inactive” throughout. Also, the Potency entry with TAB109 is “inactive”.

Regarding `Clc1ccc([C@@H](OCCN2CCCCC2)c2ccccc2)cc1`, the Potency result in the assay on 3D7, with CP185, with CP192, in the assay on CP211, with CP217 and with CP238 was “inactive” throughout. Moreover, the Potency entry in the assay on CP250, with CP252, in the assay with CP256 and with CP262 was “inactive” throughout. In addition, the Potency in the assay on CP286 is 3.55 µM (active); in the assay on HB3, 7.94 µM (active); with N140 it was 3.98 µM (active); in the assay with P94_40 it was 3.55 µM (active).

For `CCN[C@]1(c2cccs2)CCCCC1=O`, the Potency result with 3D7, in the assay with AS120, with ATS95, in the assay on CP185, in the assay on CP192 and with CP211 was “inactive” in each case. Further, the Potency result with CP217, in the assay with CP238, in the assay on CP247, in the assay on CP250, with CP252 and with CP256 was “inactive” in each case. Also, the Potency entry in the assay with CP262, in the assay on CP286, in the assay with ECU, in the assay on HB3, with N140 and in the assay on TAB109 was “inactive” each time.

On to `CNc1ccc(C(=O)CC(O)CCC(C)C2OC(=O)CC(O)CC(=O)CC(O)CC(O)CC(O)CC(O)CC3(O)CC(O)C(C(=O)OC)C(CC(O[C@@H]4OC(C)C(O)C(N)C4O)/C=C/C=C/C=C/C=C/C=C/C=C/C=C/C2C)O3)cc1` (stereo partly specified), for which the Potency entry in the assay with 3D7, in the assay with AS120, with ATS95, in the assay on CP185, in the assay on CP192 and in the assay on CP211 was “inactive” each time. For the same compound, the Potency result in the assay with CP217, in the assay on CP238, in the assay on CP247, in the assay on CP250, in the assay on CP252 and in the assay with CP256 was “inactive” each time. Also, the Potency result with CP262, in the assay on CP286, in the assay with ECU, in the assay with HB3, with N140 and with P94_40 was “inactive” in each case. For the same compound, the Potency entry in the assay on TAB109 is “inactive”.
